{"source": "PubChem BioAssay", "key": {"[1]": {"system": "transactivating tegument protein VP16 (Human herpesvirus 1)", "experiment": "VP16 transactivation reporter inhibitors, counter-screen for SRC2 inhibitor project, cell-based, luminescence, single concentration (AID 652007)", "settings": "cell-based VP16 transactivation luciferase reporter, at 8.9 µM, stronger effect = higher value"}, "[2]": {"target": "Nuclear receptor coactivator 2 (Homo sapiens) (UniProt Q15596)", "sequence (Q15596 whole entry, looked up, the tested form may be a part)": "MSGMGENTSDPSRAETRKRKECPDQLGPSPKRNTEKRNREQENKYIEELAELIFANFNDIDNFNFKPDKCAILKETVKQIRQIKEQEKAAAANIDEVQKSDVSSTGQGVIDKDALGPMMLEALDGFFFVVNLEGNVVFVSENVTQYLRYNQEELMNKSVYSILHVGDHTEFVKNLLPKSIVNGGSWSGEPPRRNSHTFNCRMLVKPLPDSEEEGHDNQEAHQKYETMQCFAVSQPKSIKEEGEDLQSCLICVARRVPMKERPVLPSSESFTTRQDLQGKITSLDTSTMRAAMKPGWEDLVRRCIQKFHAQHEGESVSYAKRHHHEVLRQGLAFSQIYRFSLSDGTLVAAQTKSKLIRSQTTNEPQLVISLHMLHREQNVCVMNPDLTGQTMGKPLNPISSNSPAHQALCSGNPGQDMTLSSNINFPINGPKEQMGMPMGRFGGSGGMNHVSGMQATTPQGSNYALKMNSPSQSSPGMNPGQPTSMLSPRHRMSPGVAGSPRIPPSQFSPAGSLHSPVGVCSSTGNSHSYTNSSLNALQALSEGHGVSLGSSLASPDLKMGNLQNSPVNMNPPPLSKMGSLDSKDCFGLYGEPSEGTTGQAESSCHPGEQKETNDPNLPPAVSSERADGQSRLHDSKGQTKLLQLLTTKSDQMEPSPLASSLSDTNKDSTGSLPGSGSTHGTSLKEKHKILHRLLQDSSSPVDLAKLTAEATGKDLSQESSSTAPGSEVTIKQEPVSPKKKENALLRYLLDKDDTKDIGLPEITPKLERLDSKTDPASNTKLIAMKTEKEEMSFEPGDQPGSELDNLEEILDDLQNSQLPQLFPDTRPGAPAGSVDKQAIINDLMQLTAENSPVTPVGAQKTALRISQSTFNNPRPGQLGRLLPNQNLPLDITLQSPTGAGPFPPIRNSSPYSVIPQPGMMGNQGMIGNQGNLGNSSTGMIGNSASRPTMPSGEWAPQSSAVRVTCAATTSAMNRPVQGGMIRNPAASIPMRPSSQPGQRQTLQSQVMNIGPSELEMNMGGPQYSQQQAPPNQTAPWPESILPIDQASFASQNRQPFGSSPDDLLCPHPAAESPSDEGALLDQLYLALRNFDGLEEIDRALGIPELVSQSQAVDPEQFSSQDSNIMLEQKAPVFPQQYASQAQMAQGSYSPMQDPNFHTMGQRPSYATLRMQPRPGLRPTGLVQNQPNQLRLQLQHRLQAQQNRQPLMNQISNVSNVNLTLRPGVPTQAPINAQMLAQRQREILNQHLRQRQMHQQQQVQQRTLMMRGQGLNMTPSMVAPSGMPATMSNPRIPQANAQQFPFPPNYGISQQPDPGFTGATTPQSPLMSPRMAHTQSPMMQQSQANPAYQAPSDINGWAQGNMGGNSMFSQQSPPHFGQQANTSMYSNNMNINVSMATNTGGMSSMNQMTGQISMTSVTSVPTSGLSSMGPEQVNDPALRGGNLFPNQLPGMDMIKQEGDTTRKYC", "experiment": "SRC2 coactivator transcriptional activity inhibitors, confirmation, cell-based, luminescence, HEK293, triplicate (AID 652008;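 active means mean inhibition above 46.5%, the solvent-only control mean plus 3 SD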;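 further: 0% = DMSO-treated cells and 100% = Gossypol at 36 µM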)", "settings": "HEK293 GAL4-SRC2 luciferase reporter, at 8.9 µM, stronger effect = higher value"}}, "note": "Values without a mark were called inactive. Active and inactive are the calls of the source. Unless noted, no stated cut-off is given here; in the data, active means inhibition above about 36%; inactive means the rest.", "data": [{"smiles": "Cc1ccc(C(=O)O/N=C(\\N)c2ccccn2)cc1", "values": [{"measurement": "inhibition", "setting": "[1]", "result": -66.4, "unit": "%"}, {"measurement": "inhibition", "setting": "[2]", "result": -57, "unit": "%"}]}, {"smiles": "Cc1nc2cc(-c3ccccc3)nn2c(C)c1CCC(=O)N1CCN(c2ccccc2)CC1", "values": [{"measurement": "inhibition", "setting": "[1]", "result": 3.67, "unit": "%"}, {"measurement": "inhibition", "setting": "[2]", "result": "52.6% (active)"}]}, {"smiles": "COc1ccc(/C=C2\\SC(=S)N(CCC(=O)NC3C=CS(=O)(=O)C3)C2=O)cc1", "note": "(configuration not stated)", "values": [{"measurement": "inhibition", "setting": "[1]", "result": 3.55, "unit": "%"}, {"measurement": "inhibition", "setting": "[2]", "result": "62.1% (active)"}]}, {"smiles": "CCC(C)(C(=O)NC1CCCCC1)N(Cc1cccs1)C(=O)CC1NC(=O)NC1=O", "note": "(configuration not stated)", "values": [{"measurement": "inhibition", "setting": "[1]", "result": -9.62, "unit": "%"}, {"measurement": "inhibition", "setting": "[2]", "result": -11.8, "unit": "%"}]}, {"smiles": "Cc1cc(OCC(=O)Nc2ccncc2)cc(C)c1Cl", "values": [{"measurement": "inhibition", "setting": "[1]", "result": 4.55, "unit": "%"}, {"measurement": "inhibition", "setting": "[2]", "result": 11.3, "unit": "%"}]}, {"smiles": "COc1ccc2c(c1)/C(=C\\c1cccc(/C=C3/C(=O)Nc4ccc(OC)cc43)n1)C(=O)N2", "values": [{"measurement": "inhibition", "setting": "[1]", "result": "90.5% (active)"}, {"measurement": "inhibition", "setting": "[2]", "result": "76.2% (active)"}]}]}
